Source: PubChem (several laboratories)
The entries come from a sample that favours hits as a whole.
RmlCD inh mix: RmlC/RmlD inhibition, mixture screen; RmlC/RmlD coupled enzyme inhibition, 384-well mixture HTS; inhibition, % at 5.5 µM; actives 0.39% (n = 110,000); AID 1532; in the data active = inhibition above about 30%, passing the limit was not always enough
HIV RNase H inh: blocks HIV-1 RNase H cleavage of RNA/DNA duplex. RT-RNase H RNA/DNA duplex cleavage, fluorescence. inhibition, % at 10 µM. actives 1.9% (n = 65,000). AID 565; in the data active = inhibition above about 50%
RmlCD fluor art: RmlC/RmlD fluorescence artifact, counter-screen. actives 96% (n = 360). calls only. AID 1696. shares compounds with RmlCD inh mix. RmlC/RmlD assay fluorescence artifact counter-screen; call rule not given here;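 also: compound alone with no enzyme and no substrates present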
* = called active by the depositor.

Cn1c2ccccc2c2nnc(SCN3C(=O)c4ccccc4C3=O)nc21 was read as HIV RNase H inh -2.
`COc1ccccc1-c1nnc(NC(=O)c2ccc(S(=O)(=O)N(C)C)cc2)o1` gave RmlCD inh mix 6 and HIV RNase H inh 2.
For Nc1c(C(=O)NCCN2CCOCC2)c2nc3ccccc3nc2n1Cc1ccco1 the results were RmlCD inh mix 37*, HIV RNase H inh -18 and RmlCD fluor art active.
Cn1c(C(=O)N2CCCc3ccccc32)cc2sccc21 was read as RmlCD inh mix 5 and HIV RNase H inh -17.
Screening O=C(CN(C(=O)CSc1nc2ccccc2o1)c1ccccc1)NC1CCCCC1 returned RmlCD inh mix 5.
Cn1c(SCC(=O)C(C)(C)C)nnc1-c1cccnc1 was read as RmlCD inh mix -120 and HIV RNase H inh -2.
O=C(CCC(=O)c1ccc(F)cc1)OC1CCOC1=O (stereo unspecified) was read as RmlCD inh mix -13 and HIV RNase H inh 1.
Screening N#Cc1c(C(F)(F)F)cc(C2CC2)[nH]c1=O returned RmlCD inh mix 40*, HIV RNase H inh 1 and RmlCD fluor art active.
Screening CNC(=O)N(C1=NCC(C)(C)S1)c1ccc(F)c(Cl)c1 returned RmlCD inh mix -11 and HIV RNase H inh -28.
`CCc1ccc(NCc2cc3c(C)nn(-c4ccccc4)c3[nH]c2=O)cc1` gave RmlCD inh mix -4.
`CC(=O)Oc1ccc2c(C)cc(=O)[nH]c2c1` gave RmlCD inh mix 64*, HIV RNase H inh 1 and RmlCD fluor art active.
For COc1ccc(OC)c(-n2nnnc2SCC(=O)NCCc2ccccc2)c1 the results were HIV RNase H inh -26.
For CCC(C)C(NC(=O)OC(C)(C)C)C(=O)NC(C(=O)N1CCCC1C(N)=O)C(C)CC (stereo unspecified) the results were RmlCD inh mix -4 and HIV RNase H inh 7.
Screening Nc1ccc2nc(-c3ccc(N)c(Cl)c3)[nH]c2c1 returned RmlCD inh mix 40* and RmlCD fluor art active.
Screening COc1ccc(-c2ccc(-c3noc(-c4ccccc4)n3)c(OC)n2)cc1 returned RmlCD inh mix -307 and HIV RNase H inh 2.
For COc1ccc2ccc(=O)oc2c1 the results were RmlCD inh mix -7.
For CC1(C)CC(=O)C=C(OC(=O)c2ccc(Cl)cc2)C1 the results were RmlCD inh mix 16.
O=C(CSc1ncn[nH]1)NCCCc1ccccc1 was read as RmlCD inh mix -2 and HIV RNase H inh -9.
`Cc1ccccc1-c1c(C)oc2cc(O)ccc2c1=O` gave RmlCD inh mix 38*, HIV RNase H inh -6 and RmlCD fluor art active.
CN(C(=O)c1ccc(C#N)cc1)c1nnc(-c2ccccn2)s1 was read as RmlCD inh mix 40* and RmlCD fluor art inactive.
Screening CCCCc1ccc(NC(=O)C2CCCO2)cc1 (stereo unspecified) returned RmlCD inh mix 2 and HIV RNase H inh -3.
Screening N#Cc1c(N2CCCCC2)nc(N)c2c(N)nc3c(c12)CC(c1ccccc1)O3 (stereo unspecified) returned RmlCD inh mix -13.
For N/C(COc1cccc(C(F)(F)F)c1)=N\NC(=O)c1cccnc1Oc1ccccc1 the results were RmlCD inh mix -12.
CCOC(=O)c1cc2c(=O)n3cccc(C)c3nc2n(Cc2ccco2)c1=NC(=O)c1ccccc1 was read as RmlCD inh mix 36* and RmlCD fluor art active.
Screening CC(=O)Oc1ccc2ccc(=O)oc2c1 returned RmlCD inh mix active and RmlCD fluor art active.
CC(C)c1nc(=S)c2ccccc2[nH]1 was read as RmlCD inh mix 4 and HIV RNase H inh 23.
Screening Cc1c(-c2c(C#N)c(N)nc3c2CCCCCC3)cnn1C returned RmlCD inh mix 13.
`CCn1c(CCC(=O)Nc2nc3c(s2)CCCC3)nc2cc(S(=O)(=O)N(C)C)ccc21` gave RmlCD inh mix -6 and HIV RNase H inh 3.
For CCn1c2ccccc2c2nnc(SCCCn3c(=O)[nH]c4ccccc43)nc21 the results were RmlCD inh mix 82*, HIV RNase H inh -67 and RmlCD fluor art inactive.
Screening CCCN(CCC)S(=O)(=O)c1ccc(C(=O)Nc2nnc(CSC)o2)cc1 returned RmlCD inh mix -3 and HIV RNase H inh 20.
S=C(c1ccc(N2CCCC2)cc1)N1CCCCC1 was read as RmlCD inh mix 8 and HIV RNase H inh 6.
`CN1CC2(Cc3c1ccc1ccccc31)C(=O)OC(C)(C)OC2=O` gave RmlCD inh mix active, HIV RNase H inh 3 and RmlCD fluor art active.
